Experimental data reported in PubChem BioAssay (NCATS).
Inconclusive results are not listed. Activity calls are given as the source filed them. Unless noted, the call rests on the fitted dose curve; in most records, active means well fitted curve in the direction sought with a large enough effect; inconclusive means small, poorly fitted or top-dose-only effect, or another doubt; inactive means no such curve, though single readings can be large; an effect the other way counts as inactive or inconclusive.

Columns and labels:
[1] = molecular target: Thioredoxin reductase 1, cytoplasmic (Rattus norvegicus) (UniProt O89049); experiment: qHTS Assay for Substrates of Mammalian Selenoprotein Thioredoxin Reductase 1 (TrxR1) (AID 488772);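 further: NADPH fluorescence in the first read after selenite addition and not the 8 min delta; a drop in NADPH fluorescence below the no-compound background marks a TrxR1 substrate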; further: potency means the concentration at half of the fitted maximal effect
How it was run: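 Quantitative HTS in Tris-HCl buffer at pH 7.5 with EDTA and Tween-20, using rat TrxR1, 400 uM NADPH and 400 uM selenite (final). A fall in initial NADPH fluorescence relative to background marked substrate behaviour.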

[2] = molecular target: Thioredoxin reductase 1, cytoplasmic (Rattus norvegicus) (UniProt O89049); experiment: qHTS Assay for Inhibitors of Mammalian Selenoprotein Thioredoxin Reductase 1 (TrxR1) (AID 488773); conditions: Potency: inhibition; further: nearly all actives have a fitted effect of over 40% in size; further: potency means the concentration at half of the fitted maximal effect
How it was run: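 Steps: enzyme (90 nM) plus NADPH (400 uM final), 5 min at ~22 deg C; compound added, 15 min; selenite (400 uM final) added; fluorescence followed for 8 min. Concentration-response curves derived from the normalized delta values.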

[3] = molecular target: M-phase phosphoprotein 8 (Homo sapiens) (UniProt Q99549); experiment: qHTS Validation Assay for Inhibitors for MPP8 Chromodomain Interactions with Methylated Histone Tails (AID 488949);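 further: AlphaScreen signal from MPP8 chromodomain bound to biotinylated H3K9me3 peptide; top concentration of the series differs between compounds; on the % scale 0 is the no-effect control and ±100 the full control effect; nearly all actives have a fitted effect of over 55% in size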
How it was run: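 AlphaScreen proximity signal from streptavidin donor and Ni-chelate acceptor beads (10 ug/mL each) reported binding of MPP8 to trimethyl-K9 H3(1-18) peptide, both at 50 nM. The complex formed 30 min before a 30 min compound exposure at room temperature, in PBS pH 7.4.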

[4] = molecular target: Chromobox protein homolog 1 (Homo sapiens) (UniProt P83916); experiment: qHTS Validation Assay for Inhibitors of HP1-beta Chromodomain Interactions with Methylated Histone Tails (AID 488953); further: nearly all actives have a fitted effect of over 50% in size; further: potency means the concentration at half of the fitted maximal effect
How it was run: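 HP1-beta (50 nM) preformed 30 min with biotinylated H3(1-18)K9me3 peptide (50 nM) in PBS pH 7.4, 0.01% Tween-20. Compounds added for 30 min at room temperature. Complex disruption read by AlphaScreen with streptavidin donor/nickel chelate acceptor beads (10 ug/mL each).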

[5] = molecular target: Methanococcus maripaludis chaperonin (MmCpn) (UniProt Q6LX38); experiment: High-Throughput Screening for Modulators of Cytosolic Chaperonin Activity: MmCpn Primary Screen (AID 488978);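 further: 50 nM MmCpn enzyme hydrolysing 30 µM ATP at 37 °C; 0% is about no effect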
How it was run: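 ATPase activity of 50 nM MmCpn was assayed with 30 uM ATP, 10 minutes at 37C, after a 5 min compound preincubation at room temperature. ADP production was read as HTRF emission at 590 and 665 nm.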

[6] = molecular target: Transient receptor potential cation channel subfamily V member 1 (Homo sapiens) (UniProt Q8NER1); experiment: HTS Assay for Compounds that Act as Enhancers of the Vanilloid Receptor 1 (AID 488979); further: 0% is about no effect
How it was run: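 TRPV1-expressing cells loaded with Fluo-8 calcium dye; compounds added and calcium influx read kinetically for 3 min (agonist phase), then capsaicin at EC20 added and read 2 min more for enhancement. Fluorescence ex 480/em 520 nm.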

[7] = molecular target: Thyrotropin receptor (Homo sapiens) (UniProt P16473); experiment: qHTS Assay for Antagonists of the Thyroid Stimulating Hormone Receptor (AID 488980); further: series mostly up to about 58 µM; 0% is about no effect
How it was run: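 Inhibition of cAMP raised by EC80 TSH (4 nM final) was read by HTRF, with lysate cAMP competing against cAMP-d2 for cryptate antibody after 30 min at room temperature. The cells were transfected HEK293 held in phosphodiesterase inhibitor RO 20-1724 at 70 uM.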

[8] = molecular target: D(1A) dopamine receptor (Homo sapiens) (UniProt P21728); experiment: HTS Assay for Allosteric Agonists of the Human D1 Dopamine Receptor: Primary Screen for Antagonists (AID 488983);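 further: calcium flux response to an EC80 dopamine challenge measured with no-wash dye; nearly all actives have a fitted effect of over 65% in size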; further: potency means the concentration at half of the fitted maximal effect
How it was run: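 Tetracycline-induced HEK293 T-REx D1 line, force-coupled to calcium flux, read with no-wash calcium dye. Compound added after 10 s baseline, read 180 s for agonism, then EC80 dopamine added and read a further 180 s.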

[9] = Validation screen for small molecules that induce genotoxicity in human embryonic kidney (HEK293T) cells expressing luciferase-tagged ELG1 (AID 493106); further: potency means the concentration at half of the fitted maximal effect
How it was run: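 HEK293T cells expressing luciferase-tagged ELG1, 2,000 cells/well, exposed to compound 16 hr at 37 °C, 5% CO2. Luciferase read after ONE-Glo, 30 min at room temperature; increased signal indicates genetic stress.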

[10] = molecular target: Thyrotropin-releasing hormone receptor (Homo sapiens) (UniProt P34981); experiment: qHTS for Small Molecule Agonists and Allosteric Enhancers of Human TRH Receptor: Validation Screen for Agonists (AID 493127;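 active means calcium activation more than 3 SD above the typical response in the agonist read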; further: 0% is about no effect); conditions: TRH receptor agonist cell assay; at 2 µM; stronger effect = higher value
How it was run: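 TRHR cells loaded with fluo-8 calcium dye; FDSS kinetic fluorescence (Ex 480/Em 530) read at 1 s/cycle after 23 nL compound addition. Agonist-mode calcium response recorded before the 10 nM TRH (EC20) addition.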

[11] = qHTS for Inhibitors of Cell Surface uPA Generation: Validation Assay (AID 493164); further: 0% is about no effect
How it was run: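 RAW 264.7 cells (4000/well) were plated overnight, then exposed for 18 h at 37 C, 5% CO2 to compounds in a 7-point 1:5 titration (2.45 nM–38.3 uM final). Intracellular ATP was read by ATP-Lite luminescence.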

[12] = molecular target: Galactokinase (Homo sapiens) (UniProt P51570); experiment: qHTS Validation Assay for Inhibitors of Human Galactokinase (GALK) (AID 493189); further: potency means the concentration at half of the fitted maximal effect
How it was run: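 Inhibition was measured as remaining ATP, detected by luciferase luminescence after a 1 h room-temperature reaction. Final conditions: 5 nM GALK, 100 uM galactose, 35 uM ATP, pH 8.0 HEPES buffer.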

[13] = molecular target: Flap endonuclease 1 (Homo sapiens) (UniProt P39748); experiment: qHTS Validation Assay for the Inhibitors of Human Flap endonuclease 1 (FEN1) (AID 488816); further: on the % scale 0 is the no-effect control and ±100 the full control effect
How it was run: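 FEN1, dispensed as a 10 nM reagent, was preincubated with pin-transferred compounds for 15 min at room temperature before substrate was added (50 nM final). Plates were read at 0 and 15 min, and a four-parameter Hill equation was fitted to the concentration-response data.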

[14] = molecular target: D(1A) dopamine receptor (Homo sapiens) (UniProt P21728); experiment: HTS Assay for Allosteric Agonists of the Human D1 Dopamine Receptor: Primary Screen for Potentiators (AID 488982); further: 0% is about no effect
How it was run: (§1)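 Tetracycline-induced HEK293 T-REx cells force-coupled to calcium signalling were incubated overnight at 30 C and dye-loaded at room temperature. Calcium flux over 180 s after compound addition flagged agonists; a further 180 s read after EC20 dopamine flagged potentiators.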

[15] = molecular target: ATPase family AAA domain-containing protein 5 (Homo sapiens) (UniProt Q96QE3); experiment: Validation screen for small molecules that inhibit ELG1-dependent DNA repair in human embryonic kidney (HEK293T) cells expressing luciferase-tagged ELG1 (AID 493107);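 further: cells co-treated with the DNA-damaging agent 5-fluorouridine alongside compound; series mostly up to about 46 µM; on the % scale 0 is the no-effect control and ±100 the full control effect; inhibitors lower the ELG1-luciferase luminescence signal; nearly all actives have a fitted effect of over 70% in size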
How it was run: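 HEK293T cells expressing luciferase-tagged ELG1, 2,000 per well, treated with 5-fluorouridine plus compound for 16 h at 37 C. ONE-Glo luminescence after 30 min at room temperature reports ELG1 reporter level.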

[16] = Nrf2 qHTS screen for inhibitors: Validation (AID 493153; active means well fitted inhibition curve with a large enough effect in the main read-out, with a control signal flat, not every such curve was filed as active; further: potency means the concentration at half of the fitted maximal effect); conditions: Potency: luciferase luminescence; viability change: measured here: cytotoxicity max response
How it was run: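 A549 cells carrying ARE-firefly luciferase reporter, 5000 cells/well in 5% FBS OPTI-MEM, treated with compound over a concentration series for 18-24 h at 37 C. Luciferase luminescence gave Nrf2 activity; CellTiter-Fluor fluorescence gave viability.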

[17] = molecular target: D(1A) dopamine receptor (Homo sapiens) (UniProt P21728); experiment: HTS Assay for Allosteric Agonists of the Human D1 Dopamine Receptor: Primary Screen for Agonists (AID 488981); further: potency means the concentration at half of the fitted maximal effect; on activation: 0% is about no effect
How it was run: as §1

Flap endonuclease 1 (Homo sapiens), sequence (P39748 whole entry, looked up): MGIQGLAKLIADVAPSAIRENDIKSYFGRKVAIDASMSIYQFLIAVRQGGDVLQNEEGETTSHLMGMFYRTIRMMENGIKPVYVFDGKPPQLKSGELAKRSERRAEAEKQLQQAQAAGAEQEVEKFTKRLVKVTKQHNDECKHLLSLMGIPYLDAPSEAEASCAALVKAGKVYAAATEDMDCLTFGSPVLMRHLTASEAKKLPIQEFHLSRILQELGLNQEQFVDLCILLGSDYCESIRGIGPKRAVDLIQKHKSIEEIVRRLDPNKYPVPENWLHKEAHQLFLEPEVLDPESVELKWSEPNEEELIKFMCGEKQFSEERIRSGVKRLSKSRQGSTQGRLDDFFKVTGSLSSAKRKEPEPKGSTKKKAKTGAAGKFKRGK
M-phase phosphoprotein 8 (Homo sapiens), sequence (Q99549 whole entry, looked up): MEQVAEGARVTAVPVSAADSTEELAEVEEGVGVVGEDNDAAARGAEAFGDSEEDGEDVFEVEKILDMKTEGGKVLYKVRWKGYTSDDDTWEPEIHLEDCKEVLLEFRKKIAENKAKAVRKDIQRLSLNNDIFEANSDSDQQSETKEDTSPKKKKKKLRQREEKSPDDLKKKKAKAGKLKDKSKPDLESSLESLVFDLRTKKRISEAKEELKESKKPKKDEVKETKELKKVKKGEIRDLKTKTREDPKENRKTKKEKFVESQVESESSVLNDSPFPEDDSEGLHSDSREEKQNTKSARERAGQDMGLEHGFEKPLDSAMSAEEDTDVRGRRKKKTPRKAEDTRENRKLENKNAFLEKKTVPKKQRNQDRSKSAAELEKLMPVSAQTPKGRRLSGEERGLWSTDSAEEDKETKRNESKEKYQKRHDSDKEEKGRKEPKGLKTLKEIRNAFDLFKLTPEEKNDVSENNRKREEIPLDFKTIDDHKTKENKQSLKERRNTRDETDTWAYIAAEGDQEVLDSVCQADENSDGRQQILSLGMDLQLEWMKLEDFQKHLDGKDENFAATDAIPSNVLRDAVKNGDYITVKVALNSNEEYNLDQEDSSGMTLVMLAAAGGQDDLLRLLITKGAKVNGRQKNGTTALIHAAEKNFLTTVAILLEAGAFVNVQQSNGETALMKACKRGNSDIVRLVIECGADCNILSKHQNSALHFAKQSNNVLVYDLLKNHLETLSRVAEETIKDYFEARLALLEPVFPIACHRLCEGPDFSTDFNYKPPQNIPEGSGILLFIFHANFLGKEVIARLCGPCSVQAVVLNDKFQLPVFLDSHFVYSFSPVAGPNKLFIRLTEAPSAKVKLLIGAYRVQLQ
Methanococcus maripaludis chaperonin (MmCpn), sequence (Q6LX38 1-543): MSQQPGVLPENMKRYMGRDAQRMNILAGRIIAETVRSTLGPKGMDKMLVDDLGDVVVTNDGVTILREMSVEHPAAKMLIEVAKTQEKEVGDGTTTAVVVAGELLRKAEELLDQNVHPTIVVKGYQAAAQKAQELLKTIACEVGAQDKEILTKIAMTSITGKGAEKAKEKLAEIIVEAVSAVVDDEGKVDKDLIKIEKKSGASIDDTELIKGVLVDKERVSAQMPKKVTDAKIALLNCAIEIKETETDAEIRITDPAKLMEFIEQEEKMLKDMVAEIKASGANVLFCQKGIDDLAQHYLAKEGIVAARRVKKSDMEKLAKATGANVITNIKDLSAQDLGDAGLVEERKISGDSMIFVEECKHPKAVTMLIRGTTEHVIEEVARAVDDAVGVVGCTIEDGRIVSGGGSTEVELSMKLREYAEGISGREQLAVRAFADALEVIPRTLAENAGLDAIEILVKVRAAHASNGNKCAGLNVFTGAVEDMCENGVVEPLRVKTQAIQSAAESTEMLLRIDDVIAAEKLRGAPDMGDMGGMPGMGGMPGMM
Chromobox protein homolog 1 (Homo sapiens), sequence (P83916 whole entry, looked up): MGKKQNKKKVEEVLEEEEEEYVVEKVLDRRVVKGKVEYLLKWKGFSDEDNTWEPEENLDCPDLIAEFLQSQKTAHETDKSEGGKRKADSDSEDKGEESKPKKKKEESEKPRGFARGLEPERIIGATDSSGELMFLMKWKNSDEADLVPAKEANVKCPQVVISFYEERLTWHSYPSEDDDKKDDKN
Thioredoxin reductase 1, cytoplasmic (Rattus norvegicus), sequence (O89049 whole entry, looked up): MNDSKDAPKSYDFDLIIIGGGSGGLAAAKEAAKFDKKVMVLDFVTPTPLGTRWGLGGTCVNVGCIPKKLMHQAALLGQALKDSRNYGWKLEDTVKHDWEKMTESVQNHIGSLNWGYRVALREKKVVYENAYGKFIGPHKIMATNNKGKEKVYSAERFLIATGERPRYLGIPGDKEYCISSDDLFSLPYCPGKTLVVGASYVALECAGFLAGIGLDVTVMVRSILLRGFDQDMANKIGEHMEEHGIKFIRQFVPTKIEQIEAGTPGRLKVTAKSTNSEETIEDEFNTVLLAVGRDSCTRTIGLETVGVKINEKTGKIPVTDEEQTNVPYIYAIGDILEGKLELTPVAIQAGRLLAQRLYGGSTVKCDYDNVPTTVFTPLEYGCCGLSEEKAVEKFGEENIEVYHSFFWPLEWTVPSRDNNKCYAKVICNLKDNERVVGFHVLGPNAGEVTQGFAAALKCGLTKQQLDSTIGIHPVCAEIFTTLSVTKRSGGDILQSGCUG
D(1A) dopamine receptor (Homo sapiens), sequence (P21728 whole entry, looked up): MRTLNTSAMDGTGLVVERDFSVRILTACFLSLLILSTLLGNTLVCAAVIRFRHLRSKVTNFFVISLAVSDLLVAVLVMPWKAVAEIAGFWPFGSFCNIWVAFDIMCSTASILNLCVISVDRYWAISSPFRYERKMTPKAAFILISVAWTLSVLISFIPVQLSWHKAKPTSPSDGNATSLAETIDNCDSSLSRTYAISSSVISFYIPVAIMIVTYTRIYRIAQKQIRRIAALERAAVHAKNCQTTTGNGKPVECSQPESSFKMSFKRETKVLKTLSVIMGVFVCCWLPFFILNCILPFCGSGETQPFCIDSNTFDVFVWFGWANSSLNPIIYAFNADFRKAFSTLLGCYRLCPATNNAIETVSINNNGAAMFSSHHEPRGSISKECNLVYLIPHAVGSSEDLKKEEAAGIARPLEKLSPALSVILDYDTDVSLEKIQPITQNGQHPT
Thyrotropin-releasing hormone receptor (Homo sapiens), sequence (P34981 whole entry, looked up): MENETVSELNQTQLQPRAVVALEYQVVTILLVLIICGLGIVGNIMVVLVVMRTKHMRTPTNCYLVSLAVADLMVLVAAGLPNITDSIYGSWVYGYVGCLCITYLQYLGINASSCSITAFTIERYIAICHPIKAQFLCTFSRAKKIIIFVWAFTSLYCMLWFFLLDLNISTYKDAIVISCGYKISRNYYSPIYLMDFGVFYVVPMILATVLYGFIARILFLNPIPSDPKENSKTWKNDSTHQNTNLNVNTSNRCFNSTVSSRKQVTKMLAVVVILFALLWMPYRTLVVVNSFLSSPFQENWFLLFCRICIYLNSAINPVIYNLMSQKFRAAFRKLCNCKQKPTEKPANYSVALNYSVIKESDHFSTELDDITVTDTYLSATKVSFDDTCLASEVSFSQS
Thyrotropin receptor (Homo sapiens), sequence (P16473 whole entry, looked up): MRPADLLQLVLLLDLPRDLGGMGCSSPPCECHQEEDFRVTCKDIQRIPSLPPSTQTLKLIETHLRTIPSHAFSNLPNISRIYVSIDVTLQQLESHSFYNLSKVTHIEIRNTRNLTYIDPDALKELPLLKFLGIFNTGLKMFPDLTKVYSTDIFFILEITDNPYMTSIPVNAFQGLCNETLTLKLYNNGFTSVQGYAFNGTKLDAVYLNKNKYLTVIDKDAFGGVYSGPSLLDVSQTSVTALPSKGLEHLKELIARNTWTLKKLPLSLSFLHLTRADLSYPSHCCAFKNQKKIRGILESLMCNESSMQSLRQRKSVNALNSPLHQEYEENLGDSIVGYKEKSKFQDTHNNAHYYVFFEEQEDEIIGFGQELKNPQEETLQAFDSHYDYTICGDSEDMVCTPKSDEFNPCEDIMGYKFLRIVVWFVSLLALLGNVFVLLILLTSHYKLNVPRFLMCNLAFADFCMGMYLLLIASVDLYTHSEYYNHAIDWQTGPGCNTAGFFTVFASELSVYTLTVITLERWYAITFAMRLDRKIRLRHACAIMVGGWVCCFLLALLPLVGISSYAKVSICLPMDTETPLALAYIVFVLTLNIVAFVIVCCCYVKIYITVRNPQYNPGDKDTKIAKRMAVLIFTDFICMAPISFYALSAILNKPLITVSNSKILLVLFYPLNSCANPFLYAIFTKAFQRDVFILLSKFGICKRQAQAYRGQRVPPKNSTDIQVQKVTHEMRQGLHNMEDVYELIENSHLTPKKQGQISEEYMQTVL
Galactokinase (Homo sapiens), sequence (P51570 whole entry, looked up): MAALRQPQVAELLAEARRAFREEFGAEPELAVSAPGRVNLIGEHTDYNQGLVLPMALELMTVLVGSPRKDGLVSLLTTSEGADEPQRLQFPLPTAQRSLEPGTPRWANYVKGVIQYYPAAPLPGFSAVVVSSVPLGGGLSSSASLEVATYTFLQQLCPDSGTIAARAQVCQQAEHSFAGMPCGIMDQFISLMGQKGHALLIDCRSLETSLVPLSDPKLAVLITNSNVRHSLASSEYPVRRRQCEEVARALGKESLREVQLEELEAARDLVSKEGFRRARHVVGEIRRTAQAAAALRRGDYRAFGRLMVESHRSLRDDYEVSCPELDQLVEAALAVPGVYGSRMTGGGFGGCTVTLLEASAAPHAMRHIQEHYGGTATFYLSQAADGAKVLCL

O=C1C(SCCO)=C(SCCO)C(=O)c2ccccc21
active: Potency [1] 16.8 µM | Potency [2] 26.7 µM | Potency [4] 10 µM | Potency [8] 11.2 µM | Potency [12] 25.1 µM
inactive: Potency [3] | outcome [5] | outcome [6] | outcome [7] | Potency [9] | activation [10] -3.25% | outcome [11]

CNCC[C@H](Oc1ccc(C(F)(F)F)cc1)c1ccccc1
1.58%: viability change [16]
inactive: Potency [1] | Potency [2] | Potency [13] | Potency [3] | outcome [7] | Potency [14] | Potency [9] | Potency [15] | activation [10] 14.1% | Potency [16] | outcome [11] | Potency [12]

CSc1nc(N)c2ncn([C@@H]3O[C@H](COP(=O)(O)OP(=O)(O)OP(=O)(O)O)[C@@H](O)[C@H]3O)c2n1
inactive: Potency [1] | Potency [2] | Potency [3] | Potency [4] | outcome [5] | Potency [9] | Potency [16] | outcome [11]
active: Potency [17] 1.58 µM
-1.62%: viability change [16]

O=C(c1ccc(OCCCc2cnc[nH]2)cc1)C1CC1
inactive: Potency [1] | Potency [2] | Potency [13] | Potency [3] | outcome [5] | Potency [14] | Potency [8] | Potency [16] | outcome [11]
-3.26%: viability change [16]

C[N+](C)(C)CCOP(=O)(O)OP(=O)([O-])OC[C@H]1O[C@@H](n2ccc(N)nc2=O)[C@H](O)[C@@H]1O
inactive: Potency [1] | Potency [2] | Potency [3] | Potency [4] | outcome [5] | Potency [17] | Potency [14] | Potency [8] | Potency [9] | Potency [16] | outcome [11]
2.92%: viability change [16]

NC(=S)NCCC[C@H](N)C(=O)O
active: Potency [4] 10 µM
2.08%: viability change [16]
inactive: Potency [1] | Potency [2] | Potency [3] | outcome [5] | Potency [17] | Potency [14] | Potency [8] | Potency [9] | Potency [16] | outcome [11]

O=C1/C(=C/c2ccsc2)CC/C1=C\c1cccs1
inactive: Potency [1] | Potency [2] | Potency [13] | Potency [3] | Potency [17] | Potency [8] | Potency [15] | Potency [16] | outcome [11]
-8.76%: viability change [16]
active: Potency [9] 23.1 µM

COc1ccccc1N1CCN(CCN(C(=O)c2ccc(I)cc2)c2ccccn2)CC1
-4.45%: viability change [16]
active: Potency [8] 5.62 µM | Potency [16] 14.6 µM
inactive: Potency [1] | Potency [2] | Potency [13] | Potency [3] | outcome [5] | Potency [17] | Potency [14] | Potency [9] | outcome [11]

Cc1cc(NC(=O)Nc2ccc3c(ccn3C)c2)sn1
inactive: Potency [1] | Potency [2] | Potency [13] | Potency [3] | outcome [5] | outcome [6] | outcome [7] | Potency [17] | Potency [14] | activation [10] 0.625% | Potency [16] | outcome [11] | Potency [12]
3.91%: viability change [16]
